Hits are enriched below; roughly 1.8% of the tested compounds scored in any of these assays.
PP5 primary = inhibitors of human protein phosphatase 5 (PP5); purified PP5c, OMFP substrate fluorescence; inhibition, % at 6.7 µM; 0.18% of 320,000 active;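 active = inhibition above the campaign's mean inhibition across all tested compounds plus 3 SD, cut at about 9.5% in these data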;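 note: 0% = DMSO only and 100% = 100 µM cantharidin control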
Target sequence (P53041 whole entry, looked up): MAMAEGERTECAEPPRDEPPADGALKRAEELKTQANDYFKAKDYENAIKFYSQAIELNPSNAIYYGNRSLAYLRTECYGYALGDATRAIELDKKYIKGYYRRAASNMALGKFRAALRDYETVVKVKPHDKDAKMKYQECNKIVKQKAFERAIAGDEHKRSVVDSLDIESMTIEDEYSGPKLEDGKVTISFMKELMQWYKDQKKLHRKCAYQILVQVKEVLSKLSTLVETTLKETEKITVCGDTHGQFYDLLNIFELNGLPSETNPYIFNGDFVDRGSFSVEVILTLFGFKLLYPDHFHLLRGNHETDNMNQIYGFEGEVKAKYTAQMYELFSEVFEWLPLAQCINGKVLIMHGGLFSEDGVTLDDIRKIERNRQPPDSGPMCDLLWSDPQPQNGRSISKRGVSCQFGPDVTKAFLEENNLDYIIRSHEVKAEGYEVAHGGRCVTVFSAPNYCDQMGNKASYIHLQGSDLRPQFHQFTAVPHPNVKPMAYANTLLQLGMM
LYPLA2 inh = blocks human lysophospholipase 2, a PME1 counter-screen | recombinant LYPLA2, FP-Rh probe fluorescence polarization | inhibition, % at 5.9 µM | 0.38% of 320,000 active | O95372;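 active = inhibition above the screen-wide mean plus 3 SD, limit set per campaign, cut at about 26% in these data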;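 note: 0% = LYPLA2 with DMSO and 100% = wells lacking LYPLA2 enzyme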
PP1 inh = PP1-alpha (human) inhibition in PP5 counter-screen; purified PP1alpha, OMFP fluorescence; inhibition, % at 6.7 µM; 0.9% of 320,000 active;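 active = inhibition above the mean inhibition of all tested compounds plus 3 SD, computed separately for each screening campaign, cut at about 15% in these data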
PME-1 primary = PME-1 (human) inhibition. recombinant PME-1, FP-Rh probe fluorescence polarization. 0.53% of 320,000 active. inhibition, % at 5.9 µM. AID 2130. Q9Y570;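 active = inhibition above the campaign mean of all compounds plus 3 SD, cut at about 26% in these data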;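 note: competitive labeling of PME-1 active site by serine hydrolase directed probe; 0% = PME-1 with DMSO and 100% = wells lacking PME-1 enzyme; inhibitors block probe labeling so polarization falls and inhibition rises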
LYPLA1 counter = LYPLA1 (human) inhibition in PME1 counter-screen. 0.16% of 320,000 active. recombinant LYPLA1, FP-Rh probe fluorescence polarization. AID 2174. O75608. inhibition, % at 5.9 µM;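 active = inhibition above the mean of all tested compounds plus 3 SD, set per campaign, cut at about 14% in these data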;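 note: inhibitors block serine hydrolase probe labeling of LYPLA1 so polarization falls; 0% = enzyme with DMSO and 100% = wells lacking LYPLA1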
Fam108B inh = counter-screen for RBBP9 inhibitors: inhibitors of mouse Fam108B; inhibition, % at 9.51 µM; AID 1947; 0.33% of 300,000 active; recombinant Fam108B, FP-Rh probe fluorescence polarization;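 active = inhibition above the screen mean inhibition plus 3 SD, computed separately per campaign, cut at about 18% in these data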;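 note: inhibitors lower polarization as less probe binds the enzyme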
LYPLA2 conf = LYPLA2 (human) inhibition, confirmation counter-screen; shares compounds with LYPLA2 inh; recombinant LYPLA2, FP-Rh probe fluorescence polarization; inhibition, % at 5.9 µM; 72% of 1,100 active; AID 2232;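 active = mean inhibition across replicates above the hit cutoff set in the primary screen, cut at about 26% in these data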;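 note: blocked labeling of the enzyme by serine hydrolase FP-Rh probe lowers polarization; 0% = enzyme with DMSO and 100% = wells lacking LYPLA2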
LYPLA2 gel ABPP = blocks human acyl-protein thioesterase 2 in gel ABPP; rhLYPLA2 in mouse brain proteome, gel ABPP FP-Rh; inhibition, % at 20 µM; 30% of 150 active; AID 652029; shares compounds with LYPLA2 inh;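 active = inhibition of LYPLA2 enzyme probe labeling above about 50%, limit read from the data; inactive = inhibition below that limit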;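 note: loss of FP-Rh probe labeling of the LYPLA2 gel band measured as band density; 0% = DMSO only control band and 100% = blank gel background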
Starred values were filed as active, the others as inactive; . = no result given.

SMILES	PP5 primary	LYPLA2 inh	PP1 inh	PME-1 primary	LYPLA1 counter	Fam108B inh	LYPLA2 conf	others
CC(C)NC(=O)NC(=O)COC(=O)c1cc(S(=O)(=O)N2CCCCC2)ccc1N1CCOCC1	2	27*	-1	0	1	-1	24
Cc1nn(-c2ccccc2)c2sc(C(=O)OC3CCOC3=O)cc12 (stereo unspecified)	3	36*	-1	-2	-7	-4	43*
O=C(CCc1cn2ccccc2n1)NC1CCCc2c1cnn2-c1ccccc1F (stereo unspecified)	-1	-3	-5	-3	-3	-2	.
Cc1ccccc1SCC(=O)N1CCN(c2ccc(C(F)(F)F)cn2)CC1	-3	28*	1	1	-3	-7	36*
CC(=O)c1ccc(N2CCN(C(=O)CCCn3c(=S)[nH]c4cc5c(cc4c3=O)OCO5)CC2)cc1	-2	52*	-3	-1	11	1	51*	LYPLA2 gel ABPP=13
Cn1ncc2c(N3CCC(Cc4ccccc4)CC3)ncnc21	1	3	3	3	2	-3	.
O=C(CCCC(=O)N1CCN(c2ccc([N+](=O)[O-])cc2)CC1)c1ccccc1	2	34*	-4	5	9	2	33*
CC(=O)Nc1ccc(N2CCN(c3ccc(C(F)(F)F)cn3)CC2)nc1	3	52*	-4	-2	4	-4	51*	LYPLA2 gel ABPP=27
O=C(Nc1ccc(N2CCN(C(=O)c3ccco3)CC2)cc1)c1ccccc1Br	2	34*	-4	-7	6	0	30*
Cc1noc(C)c1CSCC(=O)N(C)CC(=O)Nc1ccc(Cl)cc1	2	0	3	-3	1	2	.
O=C(Nc1ccc(N2CCN(C(=O)c3ccco3)CC2)cc1)c1ccc([N+](=O)[O-])cc1Cl	3	40*	1	3	3	4	38*
Cc1cc(NC(c2cccnc2)c2ccc3cccnc3c2O)no1 (stereo unspecified)	4	4	-1	-2	0	2	.
CCOC(=O)C1(CCOc2ccccc2)CCN(Cc2ccc(OC)cc2)CC1	2	-1	1	-1	-3	2	.
Cn1ccnc1SCC(=O)Nc1ccc2c(c1)OCO2	-2	-3	0	-5	-1	1	.
Cc1cc(C)c(C#N)c(SCc2[nH]nc3c2C(c2ccc(F)cc2)C(C#N)=C(N)O3)n1 (stereo unspecified)	2	40*	3	12	-2	-4	36*
COc1ccccc1C1CC(c2ccc(Cl)cc2Cl)Nc2nc(N)nn21 (stereo unspecified)	2	43*	2	0	-1	4	34*
O=C(NCc1ccco1)c1ccc2[nH]c(=O)c(=O)[nH]c2c1	3	28*	-3	12	6	4	0
Cc1ccc2nc(-c3ccc(NC(=O)COC(=O)c4ccco4)cc3)sc2c1	1	-16	3	-13	-9	-11	.
Cc1noc(C)c1CSCC(=O)N1CCN(c2ccc([N+](=O)[O-])cc2)CC1	3	28*	2	-2	6	0	25
CC1CCCN(C(=O)c2ccc(OC3CCN(CCc4ccccc4)CC3)cc2)C1 (stereo unspecified)	1	41*	1	2	1	3	33*
CN(CC(=O)Nc1c(Cl)cccc1Cl)C(=O)C1=COCCO1	0	3	-4	-6	-1	2	.
COc1ccc(S(=O)(=O)N2CCOC2CNC(=O)C(=O)NCCN2CCOCC2)cc1 (stereo unspecified)	0	5	1	-5	-1	4	.
O=C(CN1CCN(C(=O)CNC(=O)c2ccc(N3CCCC3=O)cc2)CC1)Nc1ccccc1Cl	1	50*	-1	-1	3	.	46*
O=C(c1ccco1)N1CCN(C(=S)Nc2cccc([N+](=O)[O-])c2)CC1	-2	50*	2	-4	-2	-3	62*	LYPLA2 gel ABPP=36
CN(CC1CCCO1)S(=O)(=O)c1ccc(C(=O)Nc2ccccc2F)cc1 (stereo unspecified)	3	-2	-2	5	-4	3	.
CC(=O)c1ccc(N(CC(=O)NC2CCS(=O)(=O)C2)S(=O)(=O)c2ccc(Cl)cc2)cc1 (stereo unspecified)	-2	-2	-2	5	2	.	.
